This is a sample that favours compounds with a hit; in the whole collection about 9.3% have one here.
ELG1 genotoxic: qHTS screen for small molecules that induce genotoxicity in human embryonic kidney (HEK293T) cells expressing luciferase-tagged ELG1; HEK293T ELG1-luciferase reporter, luminescence, 16 h; Potency, µM (titrated, usually from 46 µM), inactives show at the highest dose activity change, positive = activation, most hits filed as activators; 330,000 compounds, 1.3% hits; note: % of control where 0% means no effect; nearly all actives have a fitted effect of over 60% in size
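Step 1: seed 2,000 HEK293T ELG1-luciferase cells per well. Step 2: add compound or DMSO, incubate 16 hr at 37 °C. Step 3: ONE-Glo, 30 min at room temperature, read luminescence.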
ELG1 repair inh: qHTS screen for small molecules that inhibit ELG1-dependent DNA repair in human embryonic kidney (HEK293T) cells expressing luciferase-tagged ELG1. 330,000 compounds, 2.3% hits. Potency, µM (highest dose often 46.1 µM), inactives show top-dose activity change, negative = inhibition, most hits filed as inhibitors. AID 504467, 2011. HEK293T ELG1-luciferase reporter, luminescence, 16 h; DNA damage induced by 5-fluorouridine; note: % is set by controls: 0 for no effect and ±100 for the full control effect; nearly all actives have a fitted effect of over 55% in size
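HEK293T cells expressing luciferase-tagged ELG1 (2,000/well) received 5-Fluorouridine plus compound or DMSO for 16 hr at 37 °C. Luciferase was read by ONE-Glo luminescence after 30 min at room temperature.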
Rab9 prom act: qHTS Assay for Rab9 Promoter Activators | Huh7 Rab9 promoter-luciferase reporter, luminescence, 24 h | 320,000 compounds, 2.8% hits | Potency, µM (titrated, usually from 9.22 µM), without a hit: top-dose activation, negative = inhibition, hits mostly activators | AID 485297, 2010; note: % of control where 0% means no effect; nearly all actives have a fitted effect of over 60% in size
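Luminescence read-out: Huh7 cells stably expressing Rab9-luciferase, treated 24 h with compound at 37 °C, then lysed with luciferase reagent for 10 min at ambient before reading.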
SMN2 splice up: qHTS Assay for Enhancers of SMN2 Splice Variant Expression | 210,000 compounds, 2.8% hits | Potency, µM (titrated, usually from 46.1 µM), for inactives: top-dose activity change, positive = activation, usual class: activators | HEK293 SMN2-luciferase splicing reporter, luminescence, 30-36 h; note: % of control where 0% means no effect; nearly all actives have a fitted effect of over 55% in size
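HEK293 cells carry an SMN2 […]–luciferase reporter in which exon 7 inclusion puts luciferase in frame. Cells were plated 10-12 h before compound addition, then incubated 30-36 h at 37C. ONE-Glo luminescence was read; sodium butyrate at 4.5 mM final served as control.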
FLuc modulator: qHTS profiling assay for firefly luciferase inhibitor/activator using purifed enzyme and Km concentrations of substrates (counterscreen for miR-21 project); AID 588342, 2011; purified FLuc, Km substrates, luminescence inhibition; Luciferin 4-monooxygenase (Photinus pyralis), P08659; Potency, µM (titrated, usually from 57.5 µM), inactives show at the top dose activity change, negative = inhibition, actives largely listed as inhibitors; 360,000 compounds, 6.9% hits;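 note: plate controls were vehicle for no effect and reference inhibitor for full effect; nearly all actives have a fitted effect of over 55% in size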
Target sequence (P08659 whole entry, looked up): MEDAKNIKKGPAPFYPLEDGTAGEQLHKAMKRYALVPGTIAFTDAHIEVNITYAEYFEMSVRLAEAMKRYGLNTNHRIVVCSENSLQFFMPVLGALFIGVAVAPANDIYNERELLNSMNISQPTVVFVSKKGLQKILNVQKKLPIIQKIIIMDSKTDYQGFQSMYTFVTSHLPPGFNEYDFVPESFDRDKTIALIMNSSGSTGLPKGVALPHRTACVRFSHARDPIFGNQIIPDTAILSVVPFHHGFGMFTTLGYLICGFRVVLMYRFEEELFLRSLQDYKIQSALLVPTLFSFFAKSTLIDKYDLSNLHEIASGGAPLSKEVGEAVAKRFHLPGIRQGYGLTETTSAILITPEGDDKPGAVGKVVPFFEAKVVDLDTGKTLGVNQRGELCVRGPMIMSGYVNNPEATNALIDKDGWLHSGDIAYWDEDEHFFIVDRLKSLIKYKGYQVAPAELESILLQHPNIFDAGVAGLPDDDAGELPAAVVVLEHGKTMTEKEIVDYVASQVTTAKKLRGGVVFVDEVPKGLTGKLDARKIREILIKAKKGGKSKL
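Purified P. pyralis luciferase, 10 nM final, with Km-level 10 uM D-luciferin and 10 uM ATP in 50 mM Tris acetate pH 7.5, 10 mM Mg acetate, 0.01% Tween-20, 0.05% BSA; 6-point qHTS titration about 60 µM downward; luminescence read.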
NPC1 prom act: qHTS Assay for NPC1 Promoter Activators | Huh7 NPC1 promoter luciferase reporter, 24 h | Potency, µM (top dose mostly 9.22 µM), for the others: top-dose activation, hits mostly activators | 320,000 compounds, 2.4% hits; note: % of control where 0% means no effect; nearly all actives have a fitted effect of over 60% in size
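Luminescence read-out of NPC1 promoter-driven luciferase in stably transfected Huh7 cells; compounds delivered in DMSO and left 24 h at 37C, 5% CO2, qHTS titration format.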
An asterisk follows results filed as active; ? = inconclusive; / = no result given; [ ] = dose if it differs, or a comment. Calls come from the whole dose curve; as a rule, active = well fitted curve in the direction sought with a large enough effect; inconclusive = small, poorly fitted or top-dose-only effect, or another doubt; inactive = no such curve, though single readings can be large; an effect the other way counts as inactive or inconclusive. Potency is the fitted concentration of half-maximal effect.

SMILES	ELG1 genotoxic	ELG1 repair inh	Rab9 prom act	SMN2 splice up	FLuc modulator	NPC1 prom act
CCN(CC)C(=O)CSc1nnc2[nH]c(=O)cc(C)n12	/	/	/	/	-5%	/
CCOC(=O)C1C(C(=O)OC)=C(C2=CCCCC2)c2ccccc2N1S(=O)(=O)C(F)(F)F (configuration not stated)	-7%	18µM*	/	/	/	/
Cc1nc(NC(=O)/C=C/c2ccccc2)sc1C(=O)Nc1ccccc1Cl	12%	5%	-6%	13%	12µM*	1%
O=S(=O)(O)c1ccc2c(N=Nc3c(O)ccc4ccccc34)cccc2c1	/	/	/	-7%[9.22 µM]	/	/
CC(=O)Nc1ccc(C(=O)Nc2nc(-c3ccccn3)cs2)cc1	-9%	?	-14%	11%	?	-5%
COc1cc(C(=O)Nc2cccc(-c3nc4cc(C)ccc4o3)c2C)cc(OC)c1OC	11%	30%	7%	5%	0.95µM*	16%
O=C(NNC(=O)C12CC3CC(CC(Cl)(C3)C1)C2)c1csc(N2CCOCC2)n1	0%	1%	6%	/	0%	1%
Cc1cc(NC(=O)C(C)C)ncc1NC(=O)c1ccco1	-1%	?	6%	/	0%	-4%
CCOc1ccc2nc(NC(=O)CSC3=NCCS3)sc2c1	?	-1%	?	6%	15µM*	?
O=C(Nc1nc2c(s1)CCCC2)c1ccc(S(=O)(=O)N2CCCc3ccccc32)cc1	11%	-20%	-21%	-21%[1.84 µM]	2%	-15%
COc1ccc(-c2cnnc(N/N=C/c3ccc(-c4ccc([N+](=O)[O-])cc4)o3)n2)cc1	-4%	?	-40%	-8%	-8%	-31%
COc1cc(/C=C/c2ccc3cccc(O)c3n2)cc(OC)c1OC	?	?	23%	/	?	26%
Fc1cccc(/C=N/Nc2nncc3ccccc23)c1	0.73µM*	?	?	/	0.6µM*	0.32µM*
O=C(c1ccc(N2CCCC2=O)cc1)N1CCN(c2ccccc2F)CC1	0%	-2%	-2%	/	1%	0%
COc1cccc(-c2nnc3sc(-c4cccs4)nn23)c1	16%	3%	2.8µM*	?	?	3.2µM*
CC1SCC(NC(=O)c2ccccc2Cl)CS1 (configuration not stated)	?	?	4.5µM*	/	17µM*	?
O=[N+]([O-])c1cc(N=Nc2ccc3ccccc3c2)ccc1O	?	?	2µM*	/	3.4µM*	2.2µM*
COc1ccc(Cn2c(-c3ccc(Br)cc3)c[n+]3ccccc23)cc1	17%	?	9%	11µM*	11µM*	1%
CC(C)CC(=O)Nc1nnc(SCC(=O)NCc2ccc3c(c2)OCO3)s1	2%	1%	0%	-1%	1%	-8%
C[C@@H](NC(=O)c1coc(=O)c(Br)c1)c1ccccc1	21µM*	?	8%	13µM*	-2%	2%
Cc1cccc(N2CCN(C(=O)CS(=O)(=O)c3cccc4nsnc34)CC2C)c1 (configuration not stated)	/	/	/	/	-8%	/
Cc1ccc(CN(C)C(=O)c2cc(S(=O)(=O)N3CCOCC3)ccc2F)o1	1%	15%	/	/	/	/
O=C(CN1CCN(c2ccc(C(F)(F)F)cn2)CC1)NCc1ccc2c(c1)OCO2	-9%	-4%	1%	/	7%	3%
O=C(c1ccccc1)c1ccc(-c2ccc(O)cc2)cc1	?	?	3.2µM*	/	17µM*	-2%

Screening results: PubChem, National Center for Advancing Translational Sciences (NCATS)
